These results are taken from PubChem BioAssay (Tox21).

Results filed as inconclusive are left out. The source made the active and inactive calls. Unless noted, the call rests on the fitted dose curve; in most records, active means well fitted curve in the direction sought with a large enough effect in the repeat runs; inconclusive means weak or mixed curves; inactive means no such curve, though single readings can be large; an effect the other way counts as inactive or inconclusive.

Test [1] can be described thus: qHTS assay to identify small molecule agonists of the vitamin D receptor (VDR) signaling pathway - cell viability counter screen (AID 743224). Further: nearly all actives have a fitted effect of over 50% in size. Further: potency means the concentration at half of the fitted maximal effect. A digest of the protocol: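 VDR-bla cell line, quantitative HTS format; 16 h compound incubation (37C, 5% CO2); ATP-based CellTiter-Glo luminescence measured in the reporter assay wells.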
In general terms: qHTS replaces the single test concentration by a dilution series.

A short description of test [2]: qHTS assay to identify small molecule antagonists of the vitamin D receptor (VDR) signaling pathway - cell viability counter screen (AID 743225). Further: nearly all actives have a fitted effect of over 50% in size. Further: potency means the concentration at half of the fitted maximal effect. A digest of the protocol: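 HEK293T VDR-bla; cpd + 1a,25-(OH)2D3 3 nM final, 16 h 37C/5% CO2; B/G FRET substrate 2 h RT; then CellTiter-Glo 30 min RT, luminescence.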
Test [3] can be described thus: qHTS assay to identify small molecule agonists of the NFkB signaling pathway (AID 1159509; active means well fitted curve in the direction sought with a large enough effect in the signal ratio in the repeat runs, not every such curve was filed as active; the % refers to the signal ratio). Put shortly: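 ME-180 NFkB-bla, 2,000 cells/well, overnight plating; cpd pinned in DMSO, 5 h 37 C; B/G FRET substrate 1.5 h RT; ex 405, em 460/530 nm.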
Test [4] in a line: qHTS assay to identify small molecule agonists of the endoplasmic reticulum stress response signaling pathway (AID 1159516; active means well fitted activation curve with a large enough effect in the signal ratio in the repeat runs, not every such curve was filed as active; the % refers to the signal ratio). A digest of the protocol:
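ER stress element reporter (bla) in HeLa. 1,500 cells/well, overnight attachment; 5 hr compound; 2 hr RT substrate; dual-emission fluorescence.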

Test [5] can be described thus: qHTS assay to identify small molecule agonists of the endoplasmic reticulum stress response signaling pathway - cell viability counter screen (AID 1159517; calls by dose curve; further: nearly all actives have a fitted effect of over 50% in size; further: potency means the concentration at half of the fitted maximal effect). Put shortly: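 CellTiter-Glo was added to wells already read for beta-lactamase FRET, and luminescence was recorded 30 min later. Cells: ESRE-bla HeLa, 1,500 per well, compound exposure 5 hr at 37 C.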
Test [6] can be described thus: qHTS assay to identify small molecule antagonists of the retinoid-related orphan receptor gamma (ROR-gamma) signaling pathway - cell viability counter screen (AID 1159520). Further: nearly all actives have a fitted effect of over 50% in size. Further: potency means the concentration at half of the fitted maximal effect. A digest of the protocol:
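Tet-on ROR gamma CHO cells (1,000/well) were plated 4 hr, given compounds in DMSO for 2 hr at 37 C, then induced with 1 uM final doxycycline for 16 hr. Viability was read as ATP by CellTiter-Glo luminescence after 30 min.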

For test [7], the target named is Nuclear receptor ROR-gamma (Homo sapiens) (UniProt P51449). Kind of test: qHTS assay to identify small molecule antagonists of the retinoid-related orphan receptor gamma (ROR-gamma) signaling pathway (AID 1159521; further: nearly all actives have a fitted effect of over 50% in size; further: potency means the concentration at half of the fitted maximal effect). Put shortly: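 Cells were plated, rested 4 h at 37 C, exposed to compounds for 2 h, then given 1 uM final doxycycline hyclate to induce RORγ expression. After 16 h, ONE-Glo luminescence from the ROR response element reporter was measured.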

A short description of test [8]: qHTS assay to identify small molecule agonists of the AP-1 signaling pathway - cell viability counter screen (AID 1159525; calls by dose curve; further: nearly all actives have a fitted effect of over 55% in size; further: potency means the concentration at half of the fitted maximal effect). Put shortly:
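ME-180 AP-1-bla, 2500 cells/well, Opti-MEM + 0.5% dialyzed FBS; overnight 37 °C; cpd 15-pt titration, 5 h 37 °C; CellTiter-Glo 30 min RT; luminescence read; normalised to TOAB and DMSO controls.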

The target of test [9] is Retinoic acid receptor RXR-alpha (Homo sapiens) (UniProt P19793). Kind of test: qHTS assay to identify small molecule agonists of the RXR signaling pathway (AID 1159527; calls by dose curve; further: nearly all actives have a fitted effect of over 35% in size). Put shortly:
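Cells plated at 2,000/well, rested 5 hr at 37 C, pin-dosed with DMSO compound solutions, incubated 16 hr, then loaded with B/G FRET substrate for 2 hr at RT before dual-emission fluorescence reading.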

Test [10] can be described thus: qHTS assay to identify small molecule agonists of the RXR signaling pathway - cell viability counter screen (AID 1159529). Further: nearly all actives have a fitted effect of over 50% in size. Further: potency means the concentration at half of the fitted maximal effect. A digest of the protocol: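 Steps: seed RXR-alpha-UAS-bla HEK 293T cells in assay medium containing 2% charcoal-stripped FBS; incubate 5 hr; add compounds in DMSO; incubate 16 hr at 37 C; after the bla read, add CellTiter-Glo and read luminescence at 30 min.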

Test [11] can be described thus: qHTS assay to identify small molecule antagonists of the retinoid acid receptor (RAR) signaling pathway - cell viability counter screen (AID 1159551). Further: nearly all actives have a fitted effect of over 35% in size. Put shortly:
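Following overnight attachment, C3RL4 reporter cells received DMSO-dissolved compounds and then retinol (1 uM final). Six hours later at 37 C, ATP content was measured by CellTiter-Glo luminescence.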

Test [12] in a line: qHTS assay to identify small molecule antagonists of the retinoic acid receptor (RAR) signaling pathway (AID 1159552; further: nearly all actives have a fitted effect of over 50% in size; further: potency means the concentration at half of the fitted maximal effect). Put shortly: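 Retinol at 1 uM final stimulated RARE-luciferase expression in C3RL4 cells exposed to test compounds for 6 hr at 37 C. Reduced luminescence, read 30 min after detection reagent, indicated pathway antagonism.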
Test [13] is described as follows: qHTS assay to identify small molecule agonists of the retinoic acid receptor (RAR) signaling pathway (AID 1159553). The following applies: C3RL4 RARE luciferase reporter, agonist, 6 h; activation: at 73.3 µM (top of the series). Put shortly:
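Cell line C3RL4, RARE luciferase reporter. Treatment: compounds in DMSO, 6 hr, 37 C, 5% CO2, after overnight plating. Detection: luminescence, 30 min RT after reagent.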

A short description of test [14]: qHTS assay to identify small molecule agonists of the AP-1 signaling pathway (AID 1159526; calls by dose curve).

Sequence of Retinoic acid receptor RXR-alpha (Homo sapiens) (P19793 whole entry, looked up): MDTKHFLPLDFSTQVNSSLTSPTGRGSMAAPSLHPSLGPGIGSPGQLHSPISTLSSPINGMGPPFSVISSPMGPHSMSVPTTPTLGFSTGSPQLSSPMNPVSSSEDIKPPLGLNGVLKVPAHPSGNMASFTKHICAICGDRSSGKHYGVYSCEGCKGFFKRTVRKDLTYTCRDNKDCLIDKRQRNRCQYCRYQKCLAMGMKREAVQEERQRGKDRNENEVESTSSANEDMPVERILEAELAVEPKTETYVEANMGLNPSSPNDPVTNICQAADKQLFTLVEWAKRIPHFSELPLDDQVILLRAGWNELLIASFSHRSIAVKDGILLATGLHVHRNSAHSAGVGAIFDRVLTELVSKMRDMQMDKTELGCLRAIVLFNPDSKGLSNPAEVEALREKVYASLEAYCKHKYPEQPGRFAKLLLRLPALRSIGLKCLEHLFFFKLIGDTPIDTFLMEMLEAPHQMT

In the case of `CCOC(=O)c1ccc(I)cc1`, the Potency entry in test [1], in test [2], in test [3], in [4], in [5] and in test [6] was “inactive” throughout. Further, the Potency result in [7], in test [8], in [9], in [10], in [11] and in test [12] was “inactive” throughout. Further, the Potency entry in [13] was “inactive”.

In the case of `c1ccc2sc(SN(C3CCCCC3)C3CCCCC3)nc2c1`, the Potency result in test [1], in test [2], in test [3], in test [4], in [5] and in test [6] was “inactive” in each case. For the same compound, the Potency entry in test [7], in [8], in [14], in test [10] and in [11] was “inactive” in each case.

With `C=C/C(C)=C/C/C=C(\C)CCC=C(C)C`, the Potency result in [1], in [2], in test [3], in test [4], in [5] and in test [6] was “inactive” throughout. Moreover, the Potency entry in test [7], in [8], in [14] and in test [11] was “inactive” each time.

For `CCC(C)(C)OC`, the Potency result in test [1], in test [2], in test [3], in test [4], in test [5] and in test [6] was “inactive” throughout. The Potency entry in test [7], in test [8], in test [14], in test [11], in test [12] and in [13] was “inactive” in each case. The Potency in [10] was 48.8 µM (active).

Take `COc1cc(C(=O)NC2CCN(C)CC2)ccc1Nc1ncc2c(n1)N(C1CCCC1)CC(F)(F)C(=O)N2C`: the Potency in [1] was 15.9 µM (active); in test [2], 7.11 µM (active); in test [5], 50.4 µM (active); in test [6] it was 22.3 µM (active); in test [7] it was 15.8 µM (active); in test [8], 6.34 µM (active). The Potency was 31.8 µM (active) in test [10] and 2.5 µM (active) in [12]. Also, the Potency entry in test [3], in test [4] and in [14] was “inactive” in each case.

Take `CC(=O)Nc1ccc(C)cc1C`: the Potency entry in test [1], in test [2], in [3], in [4], in test [5] and in [6] was “inactive” in each case. Further, the Potency entry in [7], in test [8], in test [14], in test [9], in test [10] and in test [11] was “inactive” each time.

For `Nc1nnc(-c2ccc([N+](=O)[O-])o2)o1`, the Potency entry in [1], in [2], in test [3], in test [4], in test [5] and in [6] was “inactive” each time. In addition, the Potency result in test [8], in [10], in [11], in [12] and in [13] was “inactive” each time. The Potency in test [7] was 6.86 µM (active).

On to `C1C[C@@H]2[C@H]3CC[C@H](C3)[C@@H]2C1`, for which the Potency entry in test [1], in test [2], in test [3], in test [4], in test [5] and in test [6] was “inactive” throughout. In addition, the Potency entry in [7], in test [8], in [9], in test [10], in [11] and in test [12] was “inactive” in each case. Further, in test [13], the Potency result is “inactive”.

Consider `O=C=Nc1cccc(C(F)(F)F)c1`, for which the Potency entry in [3], in test [4], in test [5], in test [6], in test [7] and in test [8] was “inactive” throughout. Moreover, the Potency entry in test [14], in test [9] and in [11] was “inactive” in each case.

`c1ccc2c(c1)CCc1ccccc1N2`: the Potency result in test [1], in test [2], in [3], in test [4], in test [5] and in test [6] was “inactive” throughout. Besides, the Potency entry in test [7], in test [8], in test [9], in [11], in test [12] and in [13] was “inactive” each time.
